Compound activity as filed in PubChem BioAssay.
FLuc counter: inhibits or activates purified firefly luciferase, miR-21 counter-screen; hit rate 6.9% among 360,000; Potency, µM (titrated, usually from 57.5 µM), actives largely listed as inhibitors; AID 588342; P08659; purified FLuc, Km substrates, luminescence inhibition; also: nearly all actives have a fitted effect of over 55% in size
Target sequence (P08659 whole entry, looked up): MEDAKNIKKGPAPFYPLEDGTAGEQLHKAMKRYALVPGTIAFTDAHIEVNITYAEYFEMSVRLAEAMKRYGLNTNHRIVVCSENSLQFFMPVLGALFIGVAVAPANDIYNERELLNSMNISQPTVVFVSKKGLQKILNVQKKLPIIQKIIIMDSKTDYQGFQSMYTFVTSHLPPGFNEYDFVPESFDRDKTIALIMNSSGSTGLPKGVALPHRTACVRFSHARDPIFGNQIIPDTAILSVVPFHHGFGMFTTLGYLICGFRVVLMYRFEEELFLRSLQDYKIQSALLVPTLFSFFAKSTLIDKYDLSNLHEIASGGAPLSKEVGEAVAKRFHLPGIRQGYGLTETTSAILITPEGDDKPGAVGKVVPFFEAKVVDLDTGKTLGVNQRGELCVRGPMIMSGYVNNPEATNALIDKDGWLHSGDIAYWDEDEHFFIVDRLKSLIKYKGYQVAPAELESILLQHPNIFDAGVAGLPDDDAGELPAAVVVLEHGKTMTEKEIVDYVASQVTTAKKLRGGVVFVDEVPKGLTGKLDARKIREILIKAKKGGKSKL
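Biochemical qHTS of compounds, final roughly 60 µM downward over six points, against 10 nM purified firefly luciferase using Km concentrations of substrates (10 uM D-luciferin, 10 uM ATP) in Tris acetate pH 7.5 buffer; luminescence output.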
NPC1 promoter act: activators of NPC1 promoter. hit rate 2.4% among 320,000. Potency, µM (highest dose often 9.22 µM), hits mostly activators. Huh7 NPC1 promoter luciferase reporter, 24 h; also: nearly all actives have a fitted effect of over 60% in size
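Stably transfected Huh7 (NPC1 promoter→luciferase), 1500 cells/well in Opti-MEM + 10% FBS, 2 h settle, then compound 24 h at 37 °C. Luminescence after 10 min with Amplite reagent.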
ELG1 genotoxic: genotoxicity induction in ELG1-luciferase HEK293T cells. hit rate 1.3% among 330,000. AID 504466. Potency, µM (series often up to 46 µM), actives largely listed as activators. HEK293T ELG1-luciferase reporter, luminescence, 16 h; also: nearly all actives have a fitted effect of over 60% in size
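16 hr compound incubation (37 °C, 5% CO2) of HEK293T cells carrying luciferase-tagged ELG1; luciferase then measured by ONE-Glo luminescence after 30 min at RT.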
Rab9 prom act: activators of Rab9 promoter; Huh7 Rab9 promoter-luciferase reporter, luminescence, 24 h; Potency, µM (doses to about 9.22 µM), usual class: activators; hit rate 2.8% among 320,000; AID 485297; also: nearly all actives have a fitted effect of over 60% in size
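Cells were plated at 1500 per well in reduced-serum medium with 10% FBS and left 2 h. Compound in DMSO was then added for 24 h at 37 °C. Reporter signal was read by luminescence after 10 min with luciferase detection reagent.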
SMN2 splice up: enhancers of SMN2 splice variant expression; Potency, µM (top dose mostly 46.1 µM), hits mostly activators; HEK293 SMN2-luciferase splicing reporter, luminescence, 30-36 h; AID 1458; hit rate 2.8% among 210,000; also: nearly all actives have a fitted effect of over 55% in size
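qHTS luciferase splicing reporter: luminescence rises when SMN2 exon 7 is included in transfected HEK293 cells. Compound exposure lasted 30-36 h at 37C, with 4.5 mM final sodium butyrate as control, followed by a ONE-Glo read.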
KinaseGlo FLuc: Kinase-Glo luciferase inhibition (counter-screen). AID 1379. Potency, µM (titrated, usually from 38.3 µM), actives largely listed as inhibitors. hit rate 0.28% among 200,000. Kinase-Glo luciferase, ATP luminescence, 8 min; also: nearly all actives have a fitted effect of over 60% in size
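Inhibition of Kinase-Glo luciferase light generation was assessed at 10 uM ATP in pH 7.2 imidazole buffer, with luminescence measured after eight minutes at ambient temperature.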
Hits are given with their value; - = inactive; ? = inconclusive; . = no result given; [ ] = remark or other dose. The list is not random: actives were taken first. Their share in the collection is about 7.4%. Calls follow the shape of the dose curve; as a rule, active = well fitted curve in the direction sought with a large enough effect; inconclusive = small, poorly fitted or top-dose-only effect, or another doubt; inactive = no such curve, though single readings can be large; an effect the other way counts as inactive or inconclusive.

SMILES | FLuc counter | NPC1 promoter act | ELG1 genotoxic | Rab9 prom act | SMN2 splice up | KinaseGlo FLuc
Cc1noc(C)c1C(=O)Nc1sc(C)c(-c2ccccc2)c1C#N | - | - | - | - | - | -
C/C=C/C=C\C(=O)Nc1cccc(C2=NOC3(C2)C[C@@H](C(N)=O)N(C(=O)/C(C)=C/C)C3)c1 (stereo not given in full) | ? | - | - | - | . | .
Cc1nn(-c2ccccc2)c(C)c1/C=N/n1c(-c2ccc(Cl)cc2)n[nH]c1=S | - | - | - | - | - | -
CCN(C(=O)Cn1cc(C(=O)c2ccc(F)cc2)c(=O)c2ccc(C)nc21)c1cccc(C)c1 | - | . | . | . | . | .
O=C(O)c1ccc(NC(=O)c2cccc(NC(=O)c3cccs3)c2)cc1 | ? | - | - | - | . | .
Brc1ccccc1-c1nnc(SCc2nc3ccccc3s2)o1 | 7.6µM | - | ? | ? | 14µM | -
COC(=O)c1cc(C(=O)c2ccc(C(C)(C)C)cc2)c[nH]1 | 19µM | - | ? | - | - | -
COC(=O)c1sc(NC(=O)c2cc3c(s2)CCCC3)nc1C | 2.4µM | - | 1.2µM | -[1.84 µM] | 4.5µM | -
CC(=O)N(C1=C(Cl)C(=O)c2ccccc2C1=O)C1CCCCC1 | ? | - | - | - | . | .
COc1ccc2nc(/C=N/NC(=O)CCCCCNC(=O)OC(C)(C)C)ccc2c1 | 11µM | 3.2µM | - | 4µM | . | .
CN(C)c1ccc(C(=S)NCc2ccco2)cc1 | 13µM | ? | 0.46µM | 0.45µM | - | -
CC(=O)Oc1cccc(/C=C2\Sc3ccccc3C2=O)c1 | 1.69µM | - | - | - | . | .
CC(C)CCN(Cc1ccco1)C(=O)c1cc2c(Cl)nc3ccccc3c2s1 | - | . | . | . | - | .
COC(=O)c1cccc(CSc2nc3ccccc3[nH]2)c1 | 7.6µM | 2.5µM | ? | ? | 3.2µM | -
COc1ccc(/C=C2\SC(=S)N(CC3CCCO3)C2=O)cc1 (stereo not given) | 10.7µM | - | - | - | . | .
O=C(N/N=C/c1ccc2c(c1)OCO2)c1ccc(COc2cccc3cccnc23)cc1 | 5.4µM | - | - | ? | - | -
CCOc1ccc(NC(=O)Cn2c(=O)n(-c3ccc(C)cc3)c(=O)c3cc(OC)c(OC)cc32)cc1 | - | . | . | . | - | .
O=C(CSc1nnc(NC(=O)c2ccc(F)cc2)s1)NCc1ccco1 | 1.9µM | 1.58µM | ? | 3.55µM | . | .
CCOc1ccc(CCNC(=O)c2nnc(Cc3ccc(Cl)cc3Cl)o2)cc1OCC | - | . | . | . | - | .
COc1cccc(N/N=C/c2cccc(Br)c2O)c1 | 6.75µM | ? | ? | ? | . | .
CCc1ccc(C(=O)N/N=C/c2ccncc2)s1 | 12µM | - | ? | ? | . | .
Cc1ccccc1-n1c2nc(=O)[nH]c(=O)c-2cc2c(Cl)cccc21 | - | . | . | . | - | .
Nc1ccc(-c2nc3cc(N)ccc3s2)cc1 | 0.67µM | 0.5µM | 2.9µM | 0.71µM | . | -
CCCc1cc(C(=O)Nc2ccc(C(C)=O)cc2)no1 | ? | - | ? | - | - | -
COc1ccc(NC(=O)CCCN2C(=O)CCn3nc(-c4cn(C)c5ccccc45)cc32)cc1 | - | . | . | . | . | .
SMILES | FLuc counter | NPC1 promoter act | ELG1 genotoxic | Rab9 prom act | SMN2 splice up | KinaseGlo FLuc
CCOc1ccc(C(=O)NCc2cccs2)cc1 | - | - | - | ? | - | -
O=C(O)/C(=C\c1ccc(Br)cc1)NC(=O)c1cccs1 | - | - | - | - | . | .
O=C1CCCC2CCCCN12 (stereo not given) | . | . | . | . | . | -
COc1cc(NC(=O)Nc2cccc(Cl)c2)c(C(=O)O)cc1OC | 26.9µM | - | - | - | . | .
CCCCCC(O)/C=C/C=C\CCCCCCCC(=O)O (stereo not given) | . | . | . | . | - | -
Cc1cc2nc(-c3ccc(NC(=O)c4ccc(OCC(C)C)cc4)cc3)oc2cc1C | - | . | . | . | - | .
NCCC[C@@H](CC(=O)N[C@@H]1CCNC[C@H]1C(=O)N[C@H](CC(=O)N[C@@H](CCC(=O)O)CC(=O)O)Cc1c[nH]c2ccccc12)NC(=O)C[C@H](Cc1c[nH]c2ccccc12)NC(=O)[C@@H]1CNCC[C@H]1N | . | . | . | . | - | -
CS(=O)(=O)N1CCN(c2ccc(NC(=O)c3ccc(-c4ccc(Cl)cc4)o3)cc2)CC1 | - | - | - | - | - | -
COc1cccc(/C=C/C(=O)c2ccc3c(c2)OCCO3)c1OC | 0.76µM | 3.2µM | ? | ? | . | .
O=C(CSc1nnc(NC(=O)c2ccccc2[N+](=O)[O-])s1)NCC1CCCO1 (stereo not given) | 17µM | - | - | - | . | .
CCN(CC)S(=O)(=O)c1ccc(NC(=O)c2ccccn2)cc1 | 15µM | ? | 15µM | ? | - | -
Cc1ccccc1NC(=O)CSc1ccc(-c2cccs2)nn1 | - | . | . | . | . | .
Cc1ccc(-c2nc(-c3ccncc3)no2)cc1C | 0.757µM | 0.708µM | 2.31µM | 0.562µM | . | .
COc1ccc(N(CC(=O)N/N=C/c2ccc3c(c2)OCO3)S(=O)(=O)c2ccccc2)cc1 | - | - | - | - | - | -
CCCCn1c(N)c(N(CC(C)C)C(=O)CSc2n[nH]c(-c3ccc(C)cc3)n2)c(=O)[nH]c1=O | 11µM | - | - | - | . | .
Cc1cccc(C)c1NC(=S)N/N=C/c1ccc(C(=O)O)cc1 | - | - | - | - | . | .
Cc1cc(C(=O)Nc2cnc3ccccc3c2)ccc1[N+](=O)[O-] | ? | 1.4µM | ? | 2.2µM | 13µM | -
CSc1ncnc2c1ncn2CC(=O)[C@H]1CC[C@H]2[C@H]3CCC4=CC(=O)CC[C@@]4(C)[C@@H]3CC[C@@]12C | . | . | . | . | -[9.22 µM] | -[7.66 µM]
Cc1ccc(S(=O)(=O)OCCc2ccccc2)cc1 | . | . | . | . | - | -
CCCCNC(=O)c1nn(-c2ccc(C)cc2)c(=O)c2c1c1ccccc1n2C | - | . | . | . | - | .
O=C(C1CC1)N1CCc2cc(Br)cc(S(=O)(=O)Nc3ccc(C(F)(F)F)cc3)c21 | ? | . | . | . | - | .
CCc1ccc(NC(=O)CC2C(=O)N(c3cccc(OC)c3)C(=O)N2C2CCCC2)cc1 (stereo not given) | - | . | . | . | . | .
CN(C(=O)COC(=O)c1cc2ccccc2oc1=O)C1CCCCC1 | . | . | - | . | . | .
Brc1ccc(OCc2nc3ccccc3[nH]2)cc1 | 2.39µM | 3.16µM | ? | 2.51µM | . | .
Cn1c(=O)c(-c2cccc(Cl)c2)nc2cncnc21 | . | . | . | . | - | -
SMILES | FLuc counter | NPC1 promoter act | ELG1 genotoxic | Rab9 prom act | SMN2 splice up | KinaseGlo FLuc
Cn1c(C(=O)NCc2cccs2)cc2oc3ccccc3c21 | 13µM | - | - | ? | 4.5µM | -
CCOc1ccc(C(=O)NCc2nc3cccnc3n2Cc2cccc(OC)c2)cc1 | - | . | . | . | . | .
Cc1noc(C)c1COc1ccc(C(=O)Nc2ccccc2)cc1 | - | - | - | - | - | -
O=C(/C=C/c1ccc2c(c1)OCO2)N1CCN(c2n[nH]c(=O)[nH]c2=O)CC1 | 21µM | - | - | - | . | .
CC(=O)c1cnc2cc(-c3cccc(Br)c3)nn2c1C | ? | 2.8µM | - | 2µM | 11µM | -
CCOC(=O)NC(=O)/C(C#N)=C\Nc1ccc(Cl)cc1Cl | 13.5µM | - | - | ? | - | -
CCOC(=O)N1CCN(C(=O)CCSc2ccc(C)cc2)CC1 | - | - | - | - | - | -
Cc1cccc(Nc2nc(-c3sc(C)nc3C)cs2)c1 | 19µM | ? | ? | ? | . | .
